Screening data (PubChem)
DT40 TDP1 CPT: growth inhibition of DT40 Tdp1-/-;hTDP1 cells with camptothecin (screen for TDP1 inhibitors). Potency, µM (titrated, usually from 46.2 µM), for the others: top-dose activity change, negative = growth inhibition, most hits filed as inhibitors. 420,000 tested, 12% active. chicken DT40 Tdp1-/-;hTDP1 cells + 20 nM CPT, ATP luminescence, 48 h; also: nearly all actives have a fitted effect of over 55% in size
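Chicken DT40 Tdp1-/- cells complemented with human TDP1, 400 cells/well, exposed to compounds plus 20 nM camptothecin for at least 48 h at 37 C; viability read as ATP content by CellTiter-Glo luminescence.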
KAT2A inh: GCN5L2 (KAT2A) acetyltransferase inhibition. Potency, µM (highest dose often 58.9 µM), for inactives: at the top dose activity change, negative = inhibition, usual class: inhibitors. 390,000 tested, 0.21% active. GCN5L2 HAT assay, ThioGlo1 CoA-SH fluorescence. Q92830
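Compounds, pin-transferred from DMSO stocks, meet 20nM GCN5L2 for 15 min before the reaction begins with H3(1-25) peptide (75uM) and acetyl-CoA (70uM). Thiol-reactive ThioGlo1 reports CoA release over 20 min at room temperature.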
DT40 TDP1 no CPT: qHTS for Inhibitors of human tyrosyl-DNA phosphodiesterase 1 (TDP1): qHTS in cells in absence of CPT | AID 686978, 2013 | Potency, µM (doses to about 46.2 µM), for the others: top-dose activity change, negative = growth inhibition, usual class: inhibitors | 420,000 tested, 15% active | DT40 Tdp1-/- hTDP1 cells, no CPT, ATP luminescence, 48 h; also: nearly all actives have a fitted effect of over 55% in size
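Cells were dispensed at 400 per well, compounds added by pin tool, plates incubated ≥48 hr at 37 °C, then CellTiter-Glo added for 30 min at room temperature before luminescence reading. Line: DT40 Tdp1-/- complemented with hTDP1; camptothecin omitted.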
VDR inh: vitamin D3 receptor (human) inhibition; 400,000 tested, 0.93% active; Potency, µM, for the others: max response, negative = inhibition, actives largely listed as inhibitors; AID 504847; VDR-SRC2-3 peptide fluorescence polarization, 2 h
Target sequence (P11473 whole entry, looked up): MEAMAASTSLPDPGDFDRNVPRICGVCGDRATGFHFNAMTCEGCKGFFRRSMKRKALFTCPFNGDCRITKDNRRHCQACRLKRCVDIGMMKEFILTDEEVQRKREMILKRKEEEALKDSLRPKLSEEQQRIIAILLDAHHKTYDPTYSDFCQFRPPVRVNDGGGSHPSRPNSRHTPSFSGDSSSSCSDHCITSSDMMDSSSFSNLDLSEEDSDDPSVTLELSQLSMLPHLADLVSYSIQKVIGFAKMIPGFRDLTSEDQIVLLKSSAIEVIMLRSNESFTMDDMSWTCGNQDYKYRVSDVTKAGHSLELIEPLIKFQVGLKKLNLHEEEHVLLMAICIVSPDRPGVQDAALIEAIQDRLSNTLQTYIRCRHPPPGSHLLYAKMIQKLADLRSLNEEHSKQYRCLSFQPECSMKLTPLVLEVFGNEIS
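Two reagent solutions held at 4 deg C in the dark were dispensed, compounds pinned at 23 nl, and the mixture incubated 2 h at room temperature. Read-out: fluorescence polarization of VDR–SRC2-3 peptide binding.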
TDP1 block: blocks human tyrosyl-DNA phosphodiesterase 1; Potency, µM (series often up to 130 µM), for inactives: at the highest dose activity change, negative = inhibition, actives largely listed as inhibitors; recombinant TDP1, AlphaScreen DNA substrate cleavage; Q9NUW8; 350,000 tested, 0.28% active; also: nearly all actives have a fitted effect of over 40% in size
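Recombinant human Tdp1 (E. coli-expressed, 1 nM final) preincubated with compounds 15 min at room temperature, then 5'-biotin/3'-phosphotyrosine-FITC DNA substrate (15 nM final) added for 5 min. AlphaScreen beads (10 ug/ml final) added 10 min; cleavage lowers signal.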
PLK1 PBD inh: blocks phosphopeptide binding to human PLK1 polo-box domain. Plk1 PBD binding of FITC phosphopeptide, fluorescence polarization. Potency, µM, without a hit: max response, negative = inhibition, actives largely listed as inhibitors. 360,000 tested, 2.8% active. AID 720504; also: series mostly up to about 57 µM; nearly all actives have a fitted effect of over 65% in size
An asterisk follows results filed as active; ? = inconclusive; nt = no result shown; [ ] = dose if it differs, or a comment. Hits are enriched below; roughly 18% of the tested compounds scored in any of these assays. Calls follow the shape of the dose curve; as a rule, active = well fitted curve in the direction sought with a large enough effect; inconclusive = small, poorly fitted or top-dose-only effect, or another doubt; inactive = no such curve, though single readings can be large; an effect the other way counts as inactive or inconclusive. % is scaled to controls: 0 for no effect and ±100 for the full control effect; potency is read from the fitted curve at half-maximal effect.

SMILES	DT40 TDP1 CPT	KAT2A inh	DT40 TDP1 no CPT	VDR inh	TDP1 block	PLK1 PBD inh
COc1cccc2sc3cc(C#CC4(O)CCCCC4)ccc3c(=O)c12	7.31µM*	-15.3%	?	0.5%	2.6%	0.1%
Cc1cccc(C(=O)OCC(=O)N2CCCCCC2)c1C	?	-6.0%	20.6µM*	10.1%	-0.6%	-4.7%
O=C1C[C@H]2C=CCc3cccc(c32)CN1Cc1ccc(F)cc1	?	nt	12.6µM*	nt	nt	nt
CCc1cnc2c(c1SCc1c(F)cccc1Cl)c(=O)n(C)c(=O)n2C	14.6µM*	-10.0%	25.9µM*	-5.2%	5.2%	nt
COc1cc2c(cc1OC)C(/C=C/c1ccc(OC)c(OC)c1OC)=NCC2	?	nt	?	50.1µM*	14.9%	nt
Cn1c(C(=O)NCCN2CCN(c3ccccc3F)CC2)cc2c(=O)n(C)c3ccccc3c21	18.4µM*	1.4%	23.1µM*	?	1.0%	-8.0%
Cc1nn(C)cc1S(=O)(=O)Nc1ccc(C(F)(F)F)cc1	-4.0%	-8.5%	15.8%	-7.1%	4.8%	-7.7%
C[C@@H]1CN([C@@H](C)CO)C(=O)c2cc(C#CC3CCCCC3)cnc2O[C@@H]1CN(C)S(=O)(=O)c1ccc(F)cc1	16.4µM*	nt	14.6µM*	nt	nt	?
COc1ccc(-c2cc(C(=O)OCC(=O)N3CCCCC3)c3ccccc3n2)cc1OC	?	-20.3%	20.6µM*	5.6%	-1.3%	5.7%
COc1ccc(Cl)cc1-c1ccc(C(=O)O)s1	nt	0.7%[88.6 µM]	nt	?	-5.1%[234 µM]	nt
CC(C(=O)O)n1cc(Cl)cn1 (stereo not given)	?	2.3%	-3.2%	13.0%	1.2%	-20.2%
C[C@H]1C[C@]2(O[C@@H]2C)C(=O)O[C@@H]2CCN(C)C/C=C(/COC(=O)[C@]1(C)O)C2=O	-5.4%	-3.4%	3.7%	10.7%	-4.4%[56.1 µM]	nt
COc1cccc(N2C(=O)C(CC(=O)Nc3ccc(Cl)cc3)N(Cc3ccc4c(c3)OCO4)C2=O)c1 (stereo not given)	?	-3.5%	?	-11.6%	3.8%	nt
CC(NC(=O)c1cc2cc(F)ccc2[nH]1)c1ccccc1 (stereo not given)	18.4µM*	-12.6%	?	-10.7%	nt	-3.7%
O=C(CNS(=O)(=O)c1c(F)cccc1F)NC1CCCc2ccccc21 (stereo not given)	-13.0%	4.6%	-16.0%	7.5%	0.7%	-2.1%
COC(=O)c1ccc2nc(-c3cccc(Br)c3)c(Cc3cccc(F)c3)n2c1	?	nt	?	nt	nt	-11.0%
O=[N+]([O-])c1ccc(N2CCN(C(=S)NC3CCCCC3)CC2)cc1	16.4µM*	-0.3%	9.2µM*	-10.3%	9.6%	-1.0%
CCc1ccc(NC(=O)Cn2nc(C(F)(F)F)c3c2CCCC3)cc1	?	-1.6%	?	-14.0%	2.1%	nt
CSc1sc2ccccc2[n+]1CCCS(=O)(=O)[O-]	-16.7%	-6.3%	-5.1%	35.5µM*	0.0%	?
CCCCC[C@H](O)/C=C/[C@@H]1[C@@H](C/C=C\CCCC(=O)O)[C@@H](O)C[C@@H]1O	30.9%[4.12 µM]	5.4%	6.4%[4.12 µM]	2.4%	9.8%	nt
O=C(c1cccc(S(=O)(=O)N2CCOCC2)c1)N(CCO)Cc1ccccc1	-22.9%	-1.9%	0.2%	?	4.1%	-6.5%
COc1cc(CC(=O)OCC(=O)N2CCCCC2)cc(OC)c1OC	10.0%	3.0%	-3.9%	2.1%	nt	-1.2%
O=C(N=C1SC2CS(=O)(=O)CC2N1c1ccccc1)C1CC1 (stereo not given)	3.0%	-3.3%	-0.7%	-16.0%	-0.5%	3.6%
O=C(COc1ccc(Cl)cc1)N(Cc1ccccc1)c1nc(-c2ccccc2)cs1	?	0.0%	25.9µM*	-2.8%	2.9%	-11.6%
